# Experimental data published in PubChem BioAssay (Tox21).
# Values joined by “and” are separate entries in the source; they are usually repeats but may differ in a detail not shown here. Equal values may be shown once. Results filed as inconclusive are left out. Where a call stands in place of a potency, no number is given. Active and inactive are the calls of the source. Unless noted, calls follow the shape of the dose curve; as a rule, active = well fitted curve in the direction sought with a large enough effect in the repeat runs; inconclusive = weak or mixed curves; inactive = no such curve, though single readings can be large; an effect the other way counts as inactive or inconclusive.
# Experiments:
# [1] = qHTS assay to identify small molecule antagonists of the retinoid acid receptor (RAR) signaling pathway - cell viability counter screen (AID 1159551); also: nearly all actives have a fitted effect of over 35% in size; also: potency is read from the fitted curve at half-maximal effect
# Procedure, shortened: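 In this counter screen, the RARE-luciferase line C3RL4 was exposed for 6 h at 37 C and 5% CO2 to compounds with retinol at 1 uM final. Cellular ATP, read by luminescence, served as the viability measure.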
# [2] = qHTS assay to identify small molecule antagonists of the retinoic acid receptor (RAR) signaling pathway (AID 1159552; also: nearly all actives have a fitted effect of over 50% in size; also: potency is read from the fitted curve at half-maximal effect)
# Procedure, shortened: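 Retinol at 1 uM final stimulated RARE-luciferase expression in C3RL4 cells exposed to test compounds for 6 hr at 37 C. Reduced luminescence, read 30 min after detection reagent, indicated pathway antagonism.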
# [3] = qHTS assay to identify small molecule agonists of the retinoic acid receptor (RAR) signaling pathway (AID 1159553); also: potency is read from the fitted curve at half-maximal effect
# Procedure, shortened: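 In this cell-based screen, 1,000 C3RL4 cells per well were cultured overnight, dosed with test chemicals in DMSO for 6 hr, and assessed for RARE luciferase luminescence.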
# [4] = qHTS assay to identify small molecule antagonists of the estrogen related receptor signaling pathway with the pleiotropic PPARgamma coactivator (PGC) cell viability counter screen (AID 1224822; also: potency is read from the fitted curve at half-maximal effect;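 also: viability read after 17.5 h compound exposure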)
# Procedure, shortened: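 17.5 h compound treatment of PGC/ERR cells at 37 C; readout CellTiter-Fluor fluorescence; run alongside the PGC/ERR antagonist screen to flag cytotoxic compounds.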
# [5] = qHTS assay to identify small molecule antagonists of the estrogen related receptor (ERR) signaling pathway from Tox21 library - cell viability counter screen (AID 1224834); also: nearly all actives have a fitted effect of over 30% in size; also: potency is read from the fitted curve at half-maximal effect
# Procedure, shortened: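 Counter screen run in ERR cells (2,000 cells/well): cells pre-incubated 6 h, then treated with compounds for 17.5 h at 37 C. Fluorescence was read 30 min after CellTiter-Fluor addition.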
# [6] = qHTS assay to identify small molecule antagonists of the estrogen related receptor (ERR) signaling pathway (AID 1224819; also: nearly all actives have a fitted effect of over 50% in size; also: potency is read from the fitted curve at half-maximal effect)
# Procedure, shortened: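 Seed ERR cells 2,000/well; rest 6 h at 37 C/5% CO2; pin compounds in DMSO; incubate 18 h at 37 C; add One-Glo; wait 30 min at room temperature; measure luminescence.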
# [7] = qHTS assay to identify small molecule agonists of the estrogen related receptor (ERR) signaling pathway (AID 1224820)
# Procedure, shortened: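 After 6 h plating (2,000 cells/well) and 18 h compound treatment at 37 C, ERR cells were lysed with One-Glo and luminescence read after 30 min at room temperature.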
# [8] = tested on: estrogen-related receptor alpha (ERRalpha) with PGC-1alpha coactivator, human; experiment: qHTS assay to identify small molecule antagonists of the estrogen related receptor signaling pathway with the pleiotropic PPARgamma coactivator (PGC) (AID 1224821; calls by dose curve;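 also: series mostly up to about 46 µM; lower luminescence signal means antagonism of PGC/ERR signalling; nearly all actives have a fitted effect of over 50% in size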)
# Procedure, shortened: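 Luminescence from One-Glo luciferase reagent (30 min, room temperature) measured after 18 h compound treatment at 37 °C. Cells carry the PGC/ERR reporter and were seeded 6 h prior to dosing.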
# [9] = qHTS assay to identify small molecule agonists of the estrogen related receptor signaling pathway with the pleiotropic PPARgamma coactivator (PGC) (AID 1224823)
# Procedure, shortened: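 Luminescence from One-Glo reagent (30 min, room temperature) was read after 18 h compound treatment at 37 C of PGC/ERR cells plated 6 h beforehand; compounds delivered in DMSO by pin tool.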
compound,measurement,setting,value
c1ccc2c(c1)CCCC2C1=NCCN1 (stereo not given),Potency,[1],inactive
same,Potency,[2],inactive
same,Potency,[3],inactive
same,Potency,[4],inactive
same,Potency,[5],inactive
CNC1(C)C2CCC(C2)C1(C)C (stereo not given),Potency,[1],inactive
same,Potency,[2],inactive
same,Potency,[3],inactive
same,Potency,[6],inactive
same,outcome,[7],inactive
same,Potency,[8],inactive
same,Potency,[4],inactive
same,outcome,[9],inactive
Oc1c(Cl)cc(Cl)c(Cl)c1Cc1c(O)c(Cl)cc(Cl)c1Cl,Potency,[2],24.3 µM (active) and 15 µM (active)
same,Potency,[3],inactive
same,Potency,[5],13.6 µM (active) and 13.7 µM (active) and 8.41 µM (active)
CC[C@H]1CN2CCc3cc(OC)c(OC)cc3[C@@H]2C[C@@H]1C[C@H]1NCCc2cc(OC)c(OC)cc21,Potency,[5],15.4 nM (active) and 84.1 nM (active)
CCC(C)(C)C(=O)O[C@H]1C[C@@H](C)C=C2C=C[C@H](C)[C@H](CC[C@@H]3C[C@@H](O)CC(=O)O3)[C@H]21,Potency,[1],inactive
same,Potency,[3],inactive
same,Potency,[5],inactive
CCn1c2ccccc2c2cc(N)ccc21,Potency,[1],inactive
same,Potency,[5],inactive
c1cc(C(c2ccc(OCC3CO3)cc2)C(c2ccc(OCC3CO3)cc2)c2ccc(OCC3CO3)cc2)ccc1OCC1CO1 (stereo not given),Potency,[1],inactive
same,Potency,[2],inactive
same,Potency,[3],8.96 µM (active) and 27.3 µM (active)
same,Potency,[5],inactive
Cc1cccc2n[nH]nc12,Potency,[1],inactive
same,Potency,[2],inactive
same,Potency,[3],inactive
same,Potency,[5],inactive
COc1ccc(CCN(C)CCCC(C#N)(c2ccc(OC)c(OC)c2)C(C)C)cc1OC (stereo not given),Potency,[1],inactive
same,Potency,[5],54.4 µM (active)
C=CC(=O)OCCCCCCOC(=O)C=C,Potency,[2],13.9 µM (active) and 21.7 µM (active)
same,Potency,[3],inactive
same,Potency,[5],54.5 µM (active)
CCCCCCCCCCCC[N+](C)(C)C,Potency,[1],inactive
same,Potency,[3],inactive
same,Potency,[5],48.4 µM (active)
CCCCCCCCCCCCc1ccccc1O,Potency,[1],61.1 µM (active)
same,Potency,[2],47.9 µM (active) and 54.5 µM (active)
same,Potency,[5],43.3 µM (active)
C/C=C/c1ccc(OCC)c(O)c1,Potency,[1],inactive
same,Potency,[2],inactive
same,Potency,[3],54.5 µM (active)
same,Potency,[5],inactive
O=C1NCC2(CCN(CCc3ccccc3)CC2)O1,Potency,[1],inactive
same,Potency,[2],inactive
same,Potency,[3],inactive
same,Potency,[4],inactive
CC(=O)N[C@@H](CS)C(=O)O,Potency,[1],inactive
same,Potency,[2],inactive
same,Potency,[3],inactive
same,Potency,[4],inactive
same,Potency,[5],inactive
Cc1cc(C2(c3cc(C)c(O)cc3C)OS(=O)(=O)c3ccccc32)c(C)cc1O,Potency,[1],inactive
same,Potency,[5],21.7 µM (active) and 24.3 µM (active)
CCOc1ccc2c(c1)C(C)=CC(C)(C)N2,Potency,[1],inactive
same,Potency,[2],inactive
same,Potency,[3],54.2 µM (active) and 61.1 µM (active)
same,Potency,[5],inactive
CCCCCCC(O)CCCCCCCCCCC(=O)O (stereo not given),Potency,[1],inactive
same,Potency,[2],inactive
same,Potency,[3],inactive
Cc1c(O)cccc1C(=O)N[C@@H](CSc1ccccc1)[C@H](O)CN1C[C@H]2CCCC[C@H]2C[C@H]1C(=O)NC(C)(C)C,Potency,[1],inactive
same,Potency,[6],19.6 µM (active)
same,outcome,[7],inactive
same,Potency,[8],inactive
same,Potency,[4],10.6 µM (active)
same,outcome,[9],inactive
COC(=O)[C@H]1[C@H]2C[C@@H]3c4[nH]c5cc(OC)ccc5c4CCN3C[C@H]2C[C@@H](OC(=O)c2cc(OC)c(OC)c(OC)c2)[C@@H]1OC,Potency,[1],inactive
same,Potency,[6],21.1 µM (active)
same,outcome,[7],inactive
same,outcome,[9],inactive
Cc1cc(Cc2cc(C)cc(C(C)(C)C)c2O)c(O)c(C(C)(C)C)c1,Potency,[1],54.8 µM (active) and 48.6 µM (active)
same,Potency,[2],43.5 µM (active) and 61.1 µM (active)
same,Potency,[5],48.8 µM (active) and 43.3 µM (active)
O=Cc1ccc(Cl)cc1,Potency,[1],inactive
same,Potency,[2],inactive
same,Potency,[3],inactive
same,Potency,[5],inactive
CC(C)CCCCCCc1ccc(O)cc1,Potency,[1],78.3 µM (active)
same,Potency,[2],27.3 µM (active)
same,Potency,[3],inactive
same,Potency,[5],7.83 µM (active) and 48.6 µM (active)
CN1C(=O)c2ccc([N+](=O)[O-])cc2C1=O,Potency,[1],inactive
same,Potency,[2],inactive
same,Potency,[3],inactive
N[C@@H]1CONC1=O,Potency,[1],inactive
same,Potency,[2],inactive
same,Potency,[3],inactive
same,Potency,[6],inactive
same,outcome,[7],inactive
same,Potency,[8],inactive
same,Potency,[4],inactive
same,outcome,[9],inactive
COc1nc(C)nc(Cl)c1NC1=NCCN1,Potency,[1],inactive
same,Potency,[2],inactive
same,Potency,[3],inactive
same,Potency,[4],inactive
same,Potency,[5],inactive
CCn1cc(C(=O)O)c(=O)c2cc(F)c(N3CCNC(C)C3)c(F)c21 (stereo not given),Potency,[1],inactive
same,Potency,[2],inactive
same,Potency,[3],inactive
same,Potency,[6],inactive
same,outcome,[7],inactive
same,Potency,[8],inactive
same,Potency,[4],inactive
same,outcome,[9],inactive
same,Potency,[5],inactive
[Cl][In]([Cl])[Cl],Potency,[1],inactive
same,Potency,[3],inactive
same,Potency,[6],inactive
same,outcome,[7],inactive
same,Potency,[4],inactive
same,Potency,[5],inactive
Nc1ccc2cc3ccccc3cc2c1,Potency,[1],inactive
same,Potency,[2],inactive
same,Potency,[3],5.54 µM (active) and 34.4 µM (active)
same,Potency,[5],inactive
O=Nc1ccc(Nc2ccccc2)cc1,Potency,[5],19.4 µM (active) and 24.3 µM (active)
